According to PubChem BioAssay AID1159580 (chemical genetic matrix, 2015):
“And” between values parts separate entries of the source, which are not always exact repeats. Equal values may be shown once. The whole screen tested about 5,500 compounds, of which about 2,000 (36%) were called active. Inconclusive results (about 18%) are left out. Rule as the data show it: active = normalized growth mostly below about 0.91 (no sharp cut-off); inconclusive = no clear call, values can overlap the other calls; inactive = mostly above about 0.92. The list shows a part of the results.

Test: chemical genetic growth profiling, strain panel (AID 1159580);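 also: tested at 20 µM; growth read once vehicle control cultures reached saturation at 30 °C; 1 = growth at the plate median or of vehicle wells; lower values mean less growth of the strain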
Settings: growth OD

Measured: normalized growth

OC(CCN1CCCCC1)(c1ccccc1)C1CCCCC1 (stereo unspecified)
inactive: S. cerevisiae deletion strains, locus YJR075W, strain HOC1, stronger effect = lower value 1.01 and 0.98 | S. cerevisiae deletion strains, locus YKL009W, strain mrt4, stronger effect = lower value 0.999 | S. cerevisiae deletion strains, locus YKL068W, stronger effect = lower value 0.997 | S. cerevisiae deletion strains, locus YKL085W, strain MDH1 (second series), stronger effect = lower value 0.998 | S. cerevisiae deletion strains, locus YKL085W, strain MDH1, stronger effect = lower value 0.998 | S. cerevisiae deletion strains, locus YKL160W, strain elf1, stronger effect = lower value 0.96 | S. cerevisiae deletion strains, locus YKL190W, strain CNB1, stronger effect = lower value 1.01 | S. cerevisiae deletion strains, locus YKR001C, strain vps1, stronger effect = lower value 0.985 | S. cerevisiae deletion strains, locus YKR026C, strain gcn3, stronger effect = lower value 0.971 | S. cerevisiae deletion strains, locus YKR091W, strain srl3, stronger effect = lower value 0.978 | S. cerevisiae deletion strains, locus YLL001W, strain dnm1, stronger effect = lower value 0.918 | S. cerevisiae deletion strains, locus YLL026W, stronger effect = lower value 0.981 | S. cerevisiae deletion strains, locus YLL041C, strain sdh2, stronger effect = lower value 0.975 | S. cerevisiae deletion strains, locus YLR027C, strain aat2, stronger effect = lower value 0.954 | S. cerevisiae deletion strains, locus YLR039C, strain RIC1, stronger effect = lower value 1.12 | S. cerevisiae deletion strains, locus YLR058C, strain SHM2, stronger effect = lower value 1.01 | S. cerevisiae deletion strains, locus YLR102C, strain apc9, stronger effect = lower value 0.995 | S. cerevisiae deletion strains, locus YLR113W, strain HOG1, stronger effect = lower value 0.991 | S. cerevisiae deletion strains, locus YLR221C, strain rsa3, stronger effect = lower value 1.01 | S. cerevisiae deletion strains, locus YLR258W, strain gsy2, stronger effect = lower value 0.992 | S. cerevisiae deletion strains, locus YLR262C, strain YPT6 (second series), stronger effect = lower value 0.989 | S. cerevisiae deletion strains, locus YLR262C, strain YPT6, stronger effect = lower value 1.1 | S. cerevisiae deletion strains, locus YLR268W, strain sec22, stronger effect = lower value 0.98 | S. cerevisiae deletion strains, locus YLR320W, strain mms22, stronger effect = lower value 0.961 | S. cerevisiae deletion strains, locus YLR330W, strain CHS5, stronger effect = lower value 1.01 | S. cerevisiae deletion strains, locus YLR342W, strain FKS1 (second series), stronger effect = lower value 1 | S. cerevisiae deletion strains, locus YLR342W, strain FKS1, stronger effect = lower value 0.959 | S. cerevisiae deletion strains, locus YLR357W, strain rsc2, stronger effect = lower value 0.939 | S. cerevisiae deletion strains, locus YLR370C, strain arc18, stronger effect = lower value 0.974 | S. cerevisiae deletion strains, locus YLR371W, strain rom2, stronger effect = lower value 1 | S. cerevisiae deletion strains, locus YLR384C, strain iki3, stronger effect = lower value 0.961 | S. cerevisiae deletion strains, locus YLR418C, strain cdc73, stronger effect = lower value 0.966 | S. cerevisiae deletion strains, locus YML016C, strain PPZ1, stronger effect = lower value 1.01 | S. cerevisiae deletion strains, locus YML032C, strain rad52, stronger effect = lower value 0.986 | S. cerevisiae deletion strains, locus YML120C, strain ndi1, stronger effect = lower value 0.97 | S. cerevisiae deletion strains, locus YML124C, strain tub3, stronger effect = lower value 0.997 | S. cerevisiae deletion strains, locus YMR058W, strain fet3, stronger effect = lower value 0.964 | S. cerevisiae deletion strains, locus YMR078C, strain ctf18, stronger effect = lower value 0.998 | S. cerevisiae deletion strains, locus YMR125W, strain sto1, stronger effect = lower value 0.977 | S. cerevisiae deletion strains, locus YMR129W, stronger effect = lower value 0.98 | S. cerevisiae deletion strains, locus YMR205C, strain PFK2, stronger effect = lower value 0.955 | S. cerevisiae deletion strains, locus YMR223W, strain ubp8, stronger effect = lower value 1.01 | S. cerevisiae deletion strains, locus YMR231W, strain pep5, stronger effect = lower value 0.973 | S. cerevisiae deletion strains, locus YMR263W, strain SAP30, stronger effect = lower value 1.01 and 0.983 | S. cerevisiae deletion strains, locus YMR307W, strain GAS1, stronger effect = lower value 1.01 and 0.985 | S. cerevisiae deletion strains, locus YNL067W, strain RPL9B, stronger effect = lower value 1 | S. cerevisiae deletion strains, locus YNL071W, strain lat1, stronger effect = lower value 0.98 | S. cerevisiae deletion strains, locus YNL128W, strain TEP1, stronger effect = lower value 1.02 | S. cerevisiae deletion strains, locus YNL153C, strain GIM3, stronger effect = lower value 1 | S. cerevisiae deletion strains, locus YNL175C, strain NOP13, stronger effect = lower value 1.01 | S. cerevisiae deletion strains, locus YNL183C, strain NPR1, stronger effect = lower value 0.935 | S. cerevisiae deletion strains, locus YNL197C, strain WHI3, stronger effect = lower value 1.03 | S. cerevisiae deletion strains, locus YNL209W, strain ssb2, stronger effect = lower value 0.993 | S. cerevisiae deletion strains, locus YNL224C, strain SQS1, stronger effect = lower value 0.998 | S. cerevisiae deletion strains, locus YNL233W, strain BNI4, stronger effect = lower value 0.998 | S. cerevisiae deletion strains, locus YNL248C, strain rpa49, stronger effect = lower value 0.995 | S. cerevisiae deletion strains, locus YNL250W, strain rad50, stronger effect = lower value 0.999 | S. cerevisiae deletion strains, locus YNL271C, strain bni1, stronger effect = lower value 0.989 | S. cerevisiae deletion strains, locus YNL298W, strain CLA4, stronger effect = lower value 1.02 | S. cerevisiae deletion strains, locus YNL307C, strain MCK1, stronger effect = lower value 0.998 | S. cerevisiae deletion strains, locus YNL322C, strain KRE1 (second series), stronger effect = lower value 0.976 | S. cerevisiae deletion strains, locus YNL322C, strain KRE1, stronger effect = lower value 1.01 | S. cerevisiae deletion strains, locus YNR049C, strain mso1, stronger effect = lower value 0.967 | S. cerevisiae deletion strains, locus YNR052C, strain pop2, stronger effect = lower value 1 | S. cerevisiae deletion strains, locus YOL006C, strain TOP1, stronger effect = lower value 0.951 | S. cerevisiae deletion strains, locus YOL012C, strain htz1 0.776 | S. cerevisiae deletion strains, locus YOL147C, strain pex11, stronger effect = lower value 0.994 | S. cerevisiae deletion strains, locus YOR001W, strain rrp6, stronger effect = lower value 0.949 | S. cerevisiae deletion strains, locus YOR061W, strain CKA2, stronger effect = lower value 1.01 | S. cerevisiae deletion strains, locus YOR069W, strain VPS5, stronger effect = lower value 1.01 | S. cerevisiae deletion strains, locus YOR070C, strain gyp1, stronger effect = lower value 0.986 | S. cerevisiae deletion strains, locus YOR080W, strain dia2, stronger effect = lower value 0.971 | S. cerevisiae deletion strains, locus YOR083W, strain WHI5 (second series), stronger effect = lower value 0.994 | S. cerevisiae deletion strains, locus YOR083W, strain WHI5, stronger effect = lower value 0.951 | S. cerevisiae deletion strains, locus YOR106W, strain vam3, stronger effect = lower value 0.936 | S. cerevisiae deletion strains, locus YOR136W, strain idh2, stronger effect = lower value 1 | S. cerevisiae deletion strains, locus YOR144C, strain elg1, stronger effect = lower value 0.993 | S. cerevisiae deletion strains, locus YOR184W, strain ser1, stronger effect = lower value 1.01 | S. cerevisiae deletion strains, locus YOR231W, strain MKK1, stronger effect = lower value 0.984 | S. cerevisiae deletion strains, locus YOR265W, strain rbl2, stronger effect = lower value 0.983 | S. cerevisiae deletion strains, locus YOR270C, strain vph1, stronger effect = lower value 0.849 | S. cerevisiae deletion strains, locus YOR290C, strain snf2, stronger effect = lower value 0.989 | S. cerevisiae deletion strains, locus YOR316C, strain cot1, stronger effect = lower value 1 | S. cerevisiae deletion strains, locus YPL051W, strain arl3, stronger effect = lower value 0.984 | S. cerevisiae deletion strains, locus YPL055C, strain LGE1, stronger effect = lower value 1.03 and 0.971 | S. cerevisiae deletion strains, locus YPL078C, strain atp4, stronger effect = lower value 0.931 | S. cerevisiae deletion strains, locus YPL106C, strain sse1, stronger effect = lower value 1.01 | S. cerevisiae deletion strains, locus YPL240C, strain hsp82, stronger effect = lower value 0.976 | S. cerevisiae deletion strains, locus YPL241C, strain CIN2, stronger effect = lower value 1.01 | S. cerevisiae deletion strains, locus YPL256C, strain CLN2, stronger effect = lower value 0.962 | S. cerevisiae deletion strains, locus YPR119W, strain clb2, stronger effect = lower value 0.998 | S. cerevisiae deletion strains, locus YPR141C, strain kar3, stronger effect = lower value 1.01 | S. cerevisiae deletion strains, locus YPR163C, strain tif3, stronger effect = lower value 0.988 | S. cerevisiae deletion strains, locus YPR167C, strain met16, stronger effect = lower value 0.998 | S. cerevisiae deletion strains, strain wtn01, stronger effect = lower value 0.993 | S. cerevisiae strains, strain wild type, stronger effect = lower value 1.01
